An excerpt weighted towards active compounds, which were near 15% of everything screened.
HCV inh = inhibitors of hepatitis C virus infection. Huh7.5.1 HCVcc-Cre infection, luciferase reporter, 44 h. Potency, µM (top dose mostly 41.8 µM), actives largely listed as inhibitors. 340,000 tested, 3.4% active
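Seed cells (1,000/well) for 4 h; treat with compound and infect with HCVcc-Cre, moi about 0.5. Incubate 44 h, then detect luciferase activity.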
Pf growth 96h = P. falciparum growth inhibition at 96 hour, primary screen for plastid delayed-death inhibitors; P. falciparum luciferase reporter growth, 96 h; Potency, µM (series often up to 28.7 µM), hits mostly inhibitors; 320,000 tested, 6.9% active; AID 504834
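96 h incubation, 37 C, 5% CO2, of luciferase-reporter P. falciparum-infected RBCs (2% hematocrit, 0.05% parasitemia final) with test compounds; endpoint luminescence.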
SARS PLP yeast = inhibitors of SARS-CoV papain-like protease in yeast; Potency, µM (highest dose often 32.9 µM), hits mostly activators; AID 485353; S. cerevisiae expressing SARS-CoV PLpro, growth rescue; 330,000 tested, 0.19% active; calls by dose curve; also: nearly all actives have a fitted effect of over 55% in size
Pf growth 48h = inhibits P. falciparum growth in the first generation, 48 h. 310,000 tested, 5.9% active. Potency, µM (top dose mostly 28.7 µM), usual class: inhibitors. AID 504832. P. falciparum luciferase growth in erythrocytes, 48 h
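Growth was read as firefly luciferase luminescence after a 48 h, 37 C, 5% CO2 exposure of compounds to reporter-bearing P. falciparum cultures (0.1% parasitemia, 2% hematocrit final) in Albumax-supplemented RPMI 1640.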
HCMV inh = blocks human cytomegalovirus replication | AID 1259415 | activity change, negative = inhibition, % at 57.5 µM | HFF cells, HCMV-luciferase reporter, 72 h; hits give low values | 410,000 tested, 4.5% active; in the data active = activity change below about -60%; inconclusive = no clear call, values can overlap the other calls; inactive = above about -39%
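Luciferase read-out from HCMV-luciferase-infected HFFs (MOI 1 PFU/cell) 72 h post infection at 37C; compounds added after 16 h cell attachment; activity normalized between buffer-only basal and Salinomycin (10uM) inhibitor controls.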
Sm TGR inh = S. mansoni TGR enzyme inhibition; Q962Y6; purified TGR, DTNB reduction, TNB absorbance 405 nm; Potency, µM (top dose mostly 114 µM), most hits filed as inhibitors; 360,000 tested, 3% active; also: nearly all actives have a fitted effect of over 60% in size
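TGR 20 nM + NADPH 100 uM (dispensed conc.), cpd preinc 15 min RT; start with NADPH (500 uM addition) then DTNB (15 mM addition). Kinetic TNB absorbance, 405 nm filter. Four-parameter Hill fit across titration.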
Numbers stand for hits; ! = repeats disagree; [ ] = dose if it differs, or a comment. Unless noted, calls follow the shape of the dose curve; as a rule, active = well fitted curve in the direction sought with a large enough effect; inconclusive = small, poorly fitted or top-dose-only effect, or another doubt; inactive = no such curve, though single readings can be large; an effect the other way counts as inactive or inconclusive.

What do the screens show for `CC1CCN(c2nc3nonc3nc2N2CCC(C)CC2)CC1`?
HCV inh: inactive; Pf growth 96h: inactive; SARS PLP yeast: inactive; Pf growth 48h: inactive; HCMV inh: inactive; Sm TGR inh: inactive

What do the screens show for `COc1cccc(N2CCN(Cc3nc(N)nc(Nc4ccccc4OC)n3)CC2)c1`?
HCV inh: inactive; Pf growth 96h: 0.329µM; SARS PLP yeast: inactive; Pf growth 48h: inconclusive; HCMV inh: inactive; Sm TGR inh: inactive

Results for CN(CCOc1ccccc1)CC(O)COc1ccccc1 (centres undefined) ?
HCV inh: inactive; Pf growth 96h: inactive; SARS PLP yeast: inactive; Pf growth 48h: inactive; HCMV inh: inactive; Sm TGR inh: inactive

Results for CC(C#N)Sc1ccc(S(=O)(=O)N2CCCC2)cn1 (centres undefined) ?
HCV inh: inactive; Pf growth 96h: inactive; SARS PLP yeast: inactive; Pf growth 48h: inconclusive; HCMV inh: inactive; Sm TGR inh: inactive

How did COc1cccc(C(=O)CN(C(=O)c2ccc(Cl)cc2Cl)N2C(=O)c3ccccc3C2=O)c1 do in these assays?
HCV inh: inactive; Pf growth 96h: inactive; SARS PLP yeast: inactive; Pf growth 48h: inactive; HCMV inh: inactive; Sm TGR inh: inactive

Results for CCOC(=O)c1nc(Nc2ccc(C(=O)O)cc2)c2ccccc2n1 ?
HCV inh: inactive; Pf growth 96h: inactive; SARS PLP yeast: inactive; Pf growth 48h: inactive; HCMV inh: inactive; Sm TGR inh: inactive

How did Cc1ccc2c(c1)C(=NC1CCCCC1)c1cc3ccccc3nc1-2 do in these assays?
HCV inh: inactive; Pf growth 96h: inactive; SARS PLP yeast: inactive; Pf growth 48h: inactive; HCMV inh: inactive; Sm TGR inh: inactive

Results for CC(C)(C)c1ccc(-c2cc(-c3ccccc3O)[nH]n2)cc1 ?
HCV inh: inconclusive; Pf growth 96h: inactive; SARS PLP yeast: inactive; Pf growth 48h: inactive; HCMV inh: -95; Sm TGR inh: inactive

How did COc1cccc(OCCn2cc(C(C)=O)c3ccccc32)c1 do in these assays?
HCV inh: inconclusive; Pf growth 96h: inconclusive; SARS PLP yeast: inactive; Pf growth 48h: 9.28µM; HCMV inh: inactive; Sm TGR inh: inactive

Results for O=C(O)c1ccc(Nc2cc(Cl)c3nonc3c2[N+](=O)[O-])cc1 ?
HCV inh: inactive; Pf growth 96h: inactive; SARS PLP yeast: inactive; Pf growth 48h: inactive; HCMV inh: inactive; Sm TGR inh: 0.32µM

How did CCOC(=O)/C(=N/Nc1ccccc1OC)N1CCCc2ccccc21 do in these assays?
HCV inh: inconclusive; Pf growth 96h: inconclusive; SARS PLP yeast: inactive; Pf growth 48h: inconclusive; HCMV inh: inactive; Sm TGR inh: 39.8µM

What do the screens show for `CCC(=O)N1CCc2cc(S(=O)(=O)CCC(=O)N3CCN(c4ccc(Cl)cc4)CC3)ccc21`?
HCV inh: 10µM; Pf growth 96h: inactive; SARS PLP yeast: inactive; Pf growth 48h: inconclusive; HCMV inh: -76.6!; Sm TGR inh: inactive

What do the screens show for `CCN(CC)C(=O)[C@H]1CC(CC(=O)NC(C)(C)C)C(=O)N2CCc3c([nH]c4ccccc34)[C@]12C` (some centres undefined)?
HCV inh: inactive; SARS PLP yeast: inactive; HCMV inh: inactive

How did CCC(=O)N1CCc2cc(S(=O)(=O)N3CCN(c4cc(Cl)ccc4C)CC3)ccc21 do in these assays?
HCV inh: inactive; Pf growth 96h: 5.22µM; SARS PLP yeast: inactive; Pf growth 48h: inactive; HCMV inh: inactive; Sm TGR inh: inactive

What do the screens show for `CCO[C@@H]1OC(C(=O)N2CCCCCCC2)=C[C@H](c2cn(C(C)=O)c3ccccc23)[C@H]1CCCO`?
HCV inh: inactive[8.37 µM]; Pf growth 96h: 10µM; SARS PLP yeast: inactive; Pf growth 48h: inconclusive; Sm TGR inh: inactive

Results for COC(=O)c1[nH]c2ccccc2c1NC(=O)c1ccccc1F ?
HCV inh: 13µM; Pf growth 96h: inactive; SARS PLP yeast: inactive; Pf growth 48h: inactive; HCMV inh: inactive; Sm TGR inh: inactive

How did CNC(=S)N/N=C/c1cn(CCOc2ccccc2OC)c2ccccc12 do in these assays?
HCV inh: inconclusive; Pf growth 96h: inconclusive; SARS PLP yeast: inconclusive; Pf growth 48h: inconclusive; HCMV inh: inactive; Sm TGR inh: inactive

Results for Cc1ccccc1NC(=O)COc1ccc2oc(=O)cc(C)c2c1 ?
HCV inh: inactive; Pf growth 96h: inactive; SARS PLP yeast: inactive; Pf growth 48h: inactive; HCMV inh: inactive; Sm TGR inh: inactive

What do the screens show for `CCCOC(=O)c1c(-c2ccccc2)c(-c2ccccc2)nn(C)c1=O`?
HCMV inh: inactive; Sm TGR inh: inactive
